Sampled rows, rich in hits. Any-hit rate of the full collection: about 3.1%.
RAD52 anneal inh – RAD52 (human) annealing inhibition; P43351; recombinant RAD52 DNA annealing, FRET fluorescence; inhibition, % at 18.7 µM; hit rate 0.46% among 360,000; AID 651710;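 active = every replicate showing at least 50% inhibition; inconclusive = mean inhibition at least 50% but not in every replicate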
AF4-AF9 inh – MLL-AF4/AF9 protein interaction inhibition. P42568. AlphaScreen, biotin-AF4 peptide binding to FLAG-AF9. inhibition, % at 10 µM. hit rate 0.47% among 350,000. AID 651704;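 active = every replicate reaching a set inhibition limit, whatever the replicate mean, cut at about 25% in these data; inconclusive = mean inhibition reaches that limit but some replicates miss it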
INS-1E GSIS act – GLuc luminescence reporter in INS-1E cells, primary screen for activators of glucose-dependent secretion of insulin; INS-1E GLuc reporter insulin secretion, 2-3 h; activation, % at 16.6 µM; hit rate 0.61% among 370,000; AID 743287;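 active = lowest replicate activation of at least 40%, so every replicate reaches that level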
dFosB act-1 – enhances mouse delta FosB homodimer DNA binding; purified delta FosB, TAMRA-CDK5 oligo fluorescence polarization; percent of positive-control signal above neutral wells; activation, % at 25 µM; hit rate 0.99% among 340,000; AID 493131;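 active = mean activation above about 17%, with every replicate also reaching it, limit read from the data, passing the limit was not always enough; inconclusive = only one of the two conditions met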
RAD54 inh – RAD54 (human) branch migration inhibition | Q92698 | hit rate 0.14% among 360,000 | RAD54 Holliday junction branch migration, FAM/BHQ fluorescence | inhibition, % at 10.4 µM | AID 602329;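 active = mean normalized replicate activity at least 40 and at least half of replicates scoring 40 or more; inconclusive = only one of the two criteria met; inactive = mean below 40 and under half of replicates reaching 40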;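 also: inhibitors cause a drop in the FAM fluorescence signal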
Target sequence (Q92698 whole entry, looked up): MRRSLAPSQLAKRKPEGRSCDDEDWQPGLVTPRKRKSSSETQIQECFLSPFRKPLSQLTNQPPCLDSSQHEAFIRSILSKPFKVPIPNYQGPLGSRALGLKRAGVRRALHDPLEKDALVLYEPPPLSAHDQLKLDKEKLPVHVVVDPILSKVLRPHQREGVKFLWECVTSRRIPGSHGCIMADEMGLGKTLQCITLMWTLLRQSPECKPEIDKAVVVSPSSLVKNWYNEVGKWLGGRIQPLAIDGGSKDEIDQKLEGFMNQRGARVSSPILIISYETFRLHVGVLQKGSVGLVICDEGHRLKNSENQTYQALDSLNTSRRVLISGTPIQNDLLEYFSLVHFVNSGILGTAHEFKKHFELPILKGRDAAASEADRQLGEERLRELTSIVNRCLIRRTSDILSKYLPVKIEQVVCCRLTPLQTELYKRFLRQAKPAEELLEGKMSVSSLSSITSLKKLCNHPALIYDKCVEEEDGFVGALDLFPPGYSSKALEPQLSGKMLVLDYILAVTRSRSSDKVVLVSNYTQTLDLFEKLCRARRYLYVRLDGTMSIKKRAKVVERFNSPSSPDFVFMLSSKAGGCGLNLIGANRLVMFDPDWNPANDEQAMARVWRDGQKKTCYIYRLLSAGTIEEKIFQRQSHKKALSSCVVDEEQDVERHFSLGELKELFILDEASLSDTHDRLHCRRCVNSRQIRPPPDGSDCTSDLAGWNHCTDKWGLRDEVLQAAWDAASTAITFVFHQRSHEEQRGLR
DENV2 CPE rescue – inhibitors of DENV2 cytopathic effect; AID 651640; CPE inhibition, % at 9.99 µM; DENV2-infected cells, cytopathic effect rescue, plate reader; hit rate 1.7% among 350,000; in the data active = CPE inhibition above about 20%, passing the limit was not always enough; inconclusive = no clear call, values can overlap the other calls; tested in BHK-21 cells
dFosB act-2 – enhances mouse delta FosB homodimer binding to DNA. activation, % at 24.9 µM. 2,400 tested, under 10 active. purified delta FosB, TAMRA-CDK5 oligo fluorescence polarization; normalised: neutral wells 0, positive control 100. shares compounds with dFosB act-1;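 active = highest replicate activation at or above 34% and every replicate reaching that threshold; inconclusive = meets only one of the two criteria; inactive = meets neither criterion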;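 also: higher polarization means more probe DNA bound by delta FosB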
A number is an active result; 0 = inactive; ? = inconclusive; - = not tested or not shown.

SMILES	RAD52 anneal inh	AF4-AF9 inh	INS-1E GSIS act	dFosB act-1	RAD54 inh	DENV2 CPE rescue	dFosB act-2
CCC(=O)N1[C@@H]2c3ccc(-c4ccccc4)c(=O)n3C[C@H]1[C@H](CO)[C@H]2C(=O)N1CCN(C)CC1	0	0	0	-	0	0	-
COc1ccc(NC(=O)N(C)C[C@H]2Oc3c(NS(=O)(=O)c4ccc(Cl)cc4)cccc3C(=O)N([C@@H](C)CO)C[C@H]2C)cc1	0	0	0	-	0	?	-
CCOC(=O)c1c(NC(=O)C2c3ccccc3Oc3ccccc32)sc(C(N)=O)c1C	-	-	-	32	0	-	0
C[C@@H]1CN([C@H](C)CO)C(=O)c2cc(NC(=O)CCCN(C)C)ccc2O[C@@H](C)CCCCO[C@H]1CN(C)C(=O)Nc1cccc2ccccc12	0	0	0	-	0	0	-
CC(=O)c1cccc(NC(=O)Cc2coc3cc4c(cc23)CCC4)c1	-	-	0	41	-	-	0
COc1ccc(NC(=O)c2oc3ccccc3c2NC(=O)c2ccco2)cc1	0	0	0	21	-	0	0
CC(=O)Nc1ccc(NC(=O)CCCCCN2C(=O)c3ccccc3C2=O)cc1	-	-	-	25	0	-	0
CCCN1Cc2cccc(C(=O)Nc3ccc4c(c3)OCO4)c2C1=O	-	-	-	0	0	-	-
Cc1ccc(Nc2nc(N)c([N+](=O)[O-])c(NCc3ccccc3)n2)cc1	0	0	0	47	0	0	0
COc1cc(NC(=O)c2nn(C)c3c2CS(=O)(=O)c2ccccc2-3)cc(OC)c1	0	0	0	23	0	0	0
O=C(C[C@H]1C=C[C@@H](NC(=O)C2CCC2)[C@H](CO)O1)NCc1ccccc1Cl	0	0	0	-	0	0	-
COc1cc(NC(=O)COC(=O)c2n[nH]c3ccccc23)c(C)cc1[N+](=O)[O-]	0	0	0	32	0	0	0
COc1ccc(N(CC(=O)NC2CCS(=O)(=O)C2)S(=O)(=O)c2ccc(Cl)c(Cl)c2)cc1 (stereo not drawn)	0	0	0	43	0	0	0
COc1ccc(NC(=O)Nc2ccc(N3CCOCC3)c3nonc23)c(OC)c1	0	0	0	26	-	?	0
Cc1ccc(/C=N/NC(=O)c2nnn(-c3nonc3N)c2CSc2ccccc2)cc1	0	0	0	24	-	0	0
CCOC(=O)c1c(C)[nH]c(C)c1C(=O)CSc1nnc(-c2cc(OC)c(OC)c(OC)c2)o1	-	-	0	33	0	-	0
C[C@H]1CN([C@@H](C)CO)C(=O)Cc2cc(NS(=O)(=O)c3ccc(F)cc3)ccc2O[C@@H]1CN(C)Cc1ccc(C(F)(F)F)cc1	0	0	0	-	0	0	-
Cc1cc(-c2nc3ncccc3o2)ccc1NC(=S)NC(=O)c1ccco1	0	0	0	25	-	0	0
O=C(COC(=O)CNC(=O)c1ccc(Br)cc1)Nc1nnc(-c2ccccc2)o1	0	0	0	20	0	0	0
COc1ccc(NC(=O)CN(C)C(=O)c2ccccc2CCc2ccccc2)cc1	0	0	0	0	-	0	-
C[C@H](CO)N1C[C@H](C)[C@@H](CN(C)C(=O)c2ccccc2)Oc2ncc(-c3ccc(C#N)cc3)cc2C1=O	0	0	0	-	0	0	-
Nc1c(S(=O)(=O)c2cccs2)c2nc3ccccc3nc2n1Cc1cccs1	-	-	-	25.9	0	-	0
COc1ccc(C(=O)C2CCCN(Cc3cccn3-c3nccs3)C2)cc1F (stereo not drawn)	0	0	0	0	0	0	-
CCCC(=O)Nc1ncnc2c1ncn2[C@@H]1O[C@@H]2COP(=O)(O)O[C@H]2[C@H]1OC(=O)CCC	0	0	-	0	0	0	-
CS(=O)(=O)c1cccc(C(=O)OCC(=O)NC(=O)Nc2ccccc2F)c1	0	0	0	22.4	0	?	0
SMILES	RAD52 anneal inh	AF4-AF9 inh	INS-1E GSIS act	dFosB act-1	RAD54 inh	DENV2 CPE rescue	dFosB act-2
C[C@@H]1CN([C@@H](C)CO)S(=O)(=O)c2ccc(C3=CCCCC3)cc2O[C@H]1CN(C)S(=O)(=O)c1cn(C)cn1	0	0	0	-	0	0	-
Cn1c2ccccc2c2cc(C(=O)OCC(=O)N3CC(=O)Nc4ccccc43)sc21	-	-	0	39	0	-	0
COc1cc(OC)cc(C(=O)NC(=S)Nc2ccc3[nH]c(=O)[nH]c3c2)c1	0	0	0	24.5	0	0	0
O=C(C[n+]1cnn(CC(=O)c2ccc(Cl)cc2Cl)c1)c1ccc([N+](=O)[O-])cc1	0	0	0	32	-	?	0
CO[C@@H]1CN(C)C(=O)c2cccc(C#N)c2OCC[C@@H]2CC[C@@H](OC)[C@@H](CN(C)C(=O)[C@H]1C)O2	0	0	0	-	0	0	-
CC1(C)Oc2ccc3ccc(=O)oc3c2CC1O (stereo not drawn)	0	0	-	0	0	0	-
CO[C@@H]1CN(C)C(=O)c2cc(NC(C)=O)ccc2OC[C@@H](C)N(C(=O)c2ccccc2F)C[C@H]1C	0	0	0	-	0	0	-
COCC(=O)Nc1ccc2c(c1)OC[C@@H](C)N(C(=O)Cc1cccnc1)C[C@@H](C)[C@H](OC)CN(C)C2=O	0	0	-	-	0	0	-
COC(=O)c1ccc2c(c1)C(C)(C)C(/C=C/c1ccc(O)cc1)=[N+]2C	-	-	0	119	-	-	0
O=C(Nc1nc2c(F)c(F)c(F)cc2s1)c1ccco1	0	0	0	29.9	0	0	0
CC(C)NC(=O)N(C)C[C@H]1Oc2ccc(NC(=O)Cc3cn(C)c4ccccc34)cc2C(=O)N([C@@H](C)CO)C[C@@H]1C	0	0	0	-	0	0	-
Cc1noc(C)c1S(=O)(=O)Nc1ccc2c(c1)C(=O)N([C@@H](C)CO)C[C@H](C)[C@H](CN(C)S(=O)(=O)c1ccc(Cl)cc1)O2	0	0	0	-	0	0	-
Cc1sc2nc(SCC(=O)Nc3ccccc3F)[nH]c(=O)c2c1C	0	0	0	22.5	0	0	0
COc1ccc(C(=O)NC(=S)Nc2ccc(NC(=O)c3ccco3)cc2)cc1[N+](=O)[O-]	0	0	0	29	0	0	0
Cc1ccc(NC(=O)Cn2nnc(C(=O)Nc3ccc(C)c(C)c3)c2N)cc1	-	-	-	120	-	-	0
Cc1noc(C)c1S(=O)(=O)Nc1ccc2c(c1)C(=O)N([C@H](C)CO)C[C@@H](C)[C@@H](CN(C)Cc1ccncc1)O2	0	0	0	-	0	0	-
O=C(Nc1cccc2c1CCCC2)C1CCCN(S(=O)(=O)c2cccc3nonc23)C1 (stereo not drawn)	-	-	0	24	-	-	0
Cc1cccn2c(=O)c3cc(C(=O)NCc4ccco4)c(=N)n(CCc4ccccc4)c3nc12	0	0	0	20.1	-	0	0
CCOc1ccc(C(=O)NCc2ccccn2)cc1	0	0	0	0	0	0	-
CCCC(=O)N1CCC2(CC1)CN(S(=O)(=O)c1ccc(C)cc1)[C@@H](CO)c1[nH]c3cc(OC)ccc3c12	-	0	0	-	-	0	-
C[C@@H]1CCCCO[C@@H](CN(C)Cc2ccc(Cl)c(Cl)c2)[C@H](C)CN([C@@H](C)CO)C(=O)c2cc(NC(=O)Nc3ccc(C(F)(F)F)cc3)ccc2O1	0	0	0	-	0	0	-
O=C(Nc1cccc(-c2cn3cccnc3n2)c1)c1ccc(Br)o1	0	-	0	19	0	-	0
CCOC(=O)C1=C(c2ccccc2)NC(=O)NC1c1cc(Cl)c(O)c(OC)c1 (stereo not drawn)	0	0	0	0	-	-	-

High-throughput results: PubChem, Broad Institute
